A selection: hits, their analogues and other compounds. The true share with any hit is near 3%.
PAFAH2 inh: inhibitors of human PAFAH2. Q99487. recombinant PAFAH2, FP-rhodamine activity probe, fluorescence polarization. inhibition, % at 3.39 µM. 0.99% of 340,000 active. AID 492956;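 active = inhibition above the mean over all tested compounds plus 3 SD, cut at about 30% in these data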;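 also: inhibitors block probe labeling of enzyme so polarization drops; 0% = enzyme with DMSO and 100% = wells lacking PAFAH2 protein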
CTSL1 counter: cathepsin L1 inhibition, PFM18AAP counter-screen; recombinant F. hepatica cathepsin L1, Z-Leu-Arg-MCA fluorescence; 0.49% of 300,000 active; inhibition, % at 5.96 µM;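 active = inhibition above the mean of all tested compounds plus 3 SD, set per screening campaign, cut at about 17% in these data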;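 also: 0% = plate median of test compound wells and 100% = 1 µM Z-Phe-Ala-diazomethylketone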
PAFAH1B2 inh: inhibitors of human PAFAH1B2; P68402; inhibition, % at 3.39 µM; recombinant PAFAH1B2, FP-rhodamine activity probe, fluorescence polarization; AID 492953; 1.2% of 340,000 active;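 active = inhibition above the mean of all tested compounds plus 3 SD, cut at about 24% in these data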;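 also: 0% = enzyme with DMSO and 100% = wells lacking PAFAH1B2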
PAFAH1B3 FP inh: blocks human PAF acetylhydrolase 1B catalytic subunit 3. 0.28% of 340,000 active. inhibition, % at 3.39 µM. AID 492972. recombinant PAFAH1B3, FP-rhodamine probe, fluorescence polarization;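 active = inhibition above the screen-wide average of all tested compounds plus 3 SD, cut at about 25% in these data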;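 also: 0% = enzyme with DMSO only and 100% = wells lacking PAFAH1B3 protein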
PP5 primary: blocks human protein phosphatase 5 activity | inhibition, % at 6.7 µM | purified PP5c, OMFP substrate fluorescence | 0.18% of 320,000 active;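 active = inhibition above the campaign's mean inhibition across all tested compounds plus 3 SD, cut at about 9.5% in these data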;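 also: 0% = DMSO only and 100% = 100 µM cantharidin control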
Target sequence (P53041 whole entry, looked up): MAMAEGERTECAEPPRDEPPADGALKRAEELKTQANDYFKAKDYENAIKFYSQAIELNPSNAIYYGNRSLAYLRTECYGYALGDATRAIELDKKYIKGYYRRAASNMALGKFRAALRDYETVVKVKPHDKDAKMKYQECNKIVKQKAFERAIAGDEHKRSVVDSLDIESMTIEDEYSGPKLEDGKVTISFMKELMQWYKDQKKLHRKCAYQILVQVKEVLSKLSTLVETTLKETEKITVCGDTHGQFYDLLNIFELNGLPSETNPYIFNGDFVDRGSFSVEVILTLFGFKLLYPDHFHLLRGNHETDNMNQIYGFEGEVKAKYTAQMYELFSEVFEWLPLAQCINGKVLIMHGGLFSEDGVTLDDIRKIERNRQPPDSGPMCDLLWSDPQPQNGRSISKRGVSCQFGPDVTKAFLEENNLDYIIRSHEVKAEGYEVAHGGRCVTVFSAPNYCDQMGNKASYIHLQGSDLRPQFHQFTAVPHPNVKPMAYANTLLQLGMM
pPAFAH inh: pPAFAH (human) enzyme inhibition; 1.5% of 330,000 active; recombinant pPAFAH, FP-rhodamine probe fluorescence polarization; inhibition, % at 3.39 µM; AID 463082;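 active = inhibition above the mean inhibition across the screen plus 3 SD, cut at about 25% in these data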;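 also: inhibitors block binding of the rhodamine activity-based probe so polarization drops; 0% = enzyme with DMSO and 100% = wells lacking pPAFAH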
PAFAH2 confirm: PAFAH2 (human) inhibition, confirmed; shares compounds with PAFAH2 inh; recombinant PAFAH2, FP-rhodamine activity probe, fluorescence polarization; inhibition, % at 3.39 µM; 65% of 2,300 active; AID 493030;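 active = mean inhibition over three repeats above a set limit taken from the earlier primary screen, cut at about 30% in these data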;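 also: inhibitor blocks binding of rhodamine activity probe so polarization falls; 0% = enzyme with DMSO and 100% = wells lacking PAFAH2 protein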
An asterisk follows results filed as active; / = no result given.

SMILES	PAFAH2 inh	CTSL1 counter	PAFAH1B2 inh	PAFAH1B3 FP inh	PP5 primary	pPAFAH inh	PAFAH2 confirm
O=C(OCC(=O)N1CCc2ccccc21)C1=COCCO1	30*	-1	4	7	-2	8	19
COCCN(CC1CCCN(C2Cc3ccccc3C2)C1)C(=O)c1ccc(C(C)=O)cc1 (configuration not stated)	21	1	-2	-1	-2	0	/
CCC(C)c1ccccc1NC(=O)COC(=O)C1=COCCO1 (configuration not stated)	62*	-1	5	11	1	9	48*
O=C(COC(=O)Cc1ccc(Cl)cc1)NCc1ccc2c(c1)OCO2	-4	/	7	7	/	/	/
CC(C)(C)OC(=O)C[C@@H]1C/C=C\C[C@@H](CC(=O)N[C@H](CO)Cc2ccccc2)C(=O)NC[C@H](c2ccccc2)OC1=O	1	/	4	3	/	-1	/
CN(C)S(=O)(=O)N(CC(=O)N(Cc1ccccc1)Cc1ccccc1)c1ccccc1	38*	3	-2	-2	0	5	24
O=C(CCC(=O)NCCCc1ccccc1)NCCCc1ccccc1	6	-4	9	0	2	10	/
C=CCc1cc(C=Nc2ccc(N3CCOCC3)cc2)cc(OCC)c1O	0	/	6	9	/	/	/
O=c1oc(-c2cccs2)nc2scc(-c3cccs3)c12	-1	-3	3	-4	-1	3	/
Nc1c(S(=O)(=O)c2cccs2)c2nc3ccccc3nc2n1Cc1ccccc1	-9	3	0	2	2	6	/
CC1CCCC(NC(=O)COC(=O)c2cccnc2Cl)C1C (configuration not stated)	67*	/	6	3	2	7	51*
O=C(COC(=O)c1cccnc1Nc1ccccc1F)NC1CC1	-1	-2	4	8	1	1	/
COc1ccccc1/C=C/C(=O)OCC(=O)NC(=O)NC1CCCC1	58*	/	5	-6	/	-2	44*
CC(=O)c1ccccc1NC(=O)COC(=O)/C=C/c1cccs1	53*	-1	-2	4	-1	4	39*
NC1=CC(=O)C(=O)c2ccccc21	7	/	6	12	/	/	/
Cc1ccccc1CCN1CCCC(CN(C)C(=O)C(=O)c2ccco2)C1 (configuration not stated)	-11	-2	-3	-2	-1	1	/
CCCCC1=CC2=CC(=O)C(C)(OC(=O)CC)C(=O)C2=CN1CCOC (configuration not stated)	-2	3	-4	-1	4	3	/
O=C1OCCC1Sc1nnc(-c2ccc3c(c2)OCO3)o1 (configuration not stated)	4	2	-2	2	1	4	/
CCOc1ncccc1C(=O)OCC(=O)c1ccc(Cl)s1	44*	-3	4	8	4	8	17
CCOC(=O)Nc1nc(-c2ccccc2)c(C(=O)c2ccccc2)s1	41*	-3	11	10	5	4	42*
CC(=O)c1ccccc1NC(=O)COC(=O)/C=C/c1ccc(C)o1	31*	2	2	1	-2	6	24
O=C(COC(=O)/C=C/c1ccc(OC(F)F)cc1)NC1CCCCCCC1	66*	1	2	3	1	0	71*
O=[N+]([O-])c1ccccc1S(=O)(=O)Nc1cccc(-c2ccc(N3CCCC3)nn2)c1	109*	0	2	3	0	3	4
O=C(NC1CCCCC1)C(c1ccncc1)N(CC1CCCO1)C(=O)C(F)(F)F (configuration not stated)	41*	-4	2	2	-1	-2	19
CC[C@]12c3[nH]c4ccccc4c3CCN1C(=O)C(CC(=O)NC/C=C(\C)CCC=C(C)C)C[C@@H]2C(=O)N1CCN(C(=O)c2ccco2)CC1 (some centres not stated)	4	/	3	-5	/	12	/
CC(NC(=O)COC(=O)/C=C/c1ccc(Cl)cc1)c1ccccc1 (configuration not stated)	31*	3	9	7	0	3	21
O=C(N/N=C/c1coc2ccccc2c1=O)c1cc(Br)c(O)c(Br)c1	71*	/	5	4	/	/	55*

High-throughput results (PubChem)
